This is an account of results in PubChem BioAssay (EPA / NIEHS).

Each structure is given as a SMILES string. Records with an inconclusive call do not appear. Active and inactive are the calls of the source. Rule for the calls: active = hit-call score of the fitted dose curve at least 0.9, where 1 is the maximum; inactive = score below 0.9.

Read-out in the experiment: Cytochrome P450 2C9 (Homo sapiens) (UniProt P11712)
Nature of the experiment: CLD_CYP2C9_48hr: CellzDirect (CLD) Gene Expression Assay for xenobiotic metabolism (CYP2C9) at 48 hours (AID 2283701). The procedure: CLD_48hr is a cell-based, multiplexed-readout assay that uses hepatocyte, a human liver primary cell, with measurements taken at 48 hours after chemical dosing in a 96-well plate.CLD_CYP2C9_48hr is one of 16 assay component(s) measured or calculated from the CLD_48hr assay. It is designed to make measurements of mRNA induction, a form of inducible reporter, as detected with chemiluminescence signals by Quantitative Nuclease Protection Assay (qNPA) technology.Data from the assay component CLD_CYP2C9_48hr was analyzed at the endpoint, CLD_CYP2C9_48hr, in the positive analysis fitting direction relative to DMSO as the negative control and baseline of activity. Using a type of inducible reporter, gain-of-signal activity can be used to understand changes in the reporter gene as they relate to the gene CYP2C9. Furthermore, this assay endpoint can be referred to as a primary readout. To generalize the intended target to other relatable targets, this assay endpoint is annotated to the cyp intended target family, where subfamily is xenobiotic metabolism.
Human hepatocyte cultures were treated daily for two consecutive days with fresh dosing solutions containing appropriate concentrations of the 320 ToxCast chemicals (chemical identities were blinded to CellzDirect and other ToxCast collaborators), vehicle control (0.2% DMSO), and positive control inducers as summarized in Table 1. Due to the large number of treatment groups and chemicals examined, the ToxCast chemicals were divided into two groups (spanning two independent cultures of hepatocytes from separate donor preparations (Hu778: ToxCast plates 1 and 2; Hu776: ToxCast plates 3 and 4). Each preparation of human hepatocyte cultures was treated with respective vehicle control, medium only control, set of six positive controls/reference chemicals for the five hepatic receptor pathways, and a subset of eight of the ToxCast chemicals (indoxacarb, pyrithiobac-sodium, norflurazon, cyhalofop-butyl, methomyl, thiram, acetochlor, and propiconazole). These replicate data, coupled with internal replicates designed within the blinded ToxCast chemical library, provided additional data to evaluate interindividual differences between hepatocyte preparations and their potential impact on chemical profiles.Cell morphology and integrity were evaluated using phase-contrast microscopy as an indicator of hepatocyte cell health (Tyson & Green, 1987). Cultures for each treatment group (i.e., media, vehicle [0.2% DMSO], positive control inducers [multiple concentrations], and the ToxCast chemicals [multiple concentrations]) were observed and cell morphology was assessed relative to vehicle control cultures at each harvest time point (0, 6, 24, or 48 h). […] Images were evaluated at the conclusion of the study to assess changes in cell integrity and account for the effects of chemical exposure on uncharacteristic changes in concentration-dependent gene expression profiles. The results from these determinations of apparent cytotoxicity were annotated (yes/no) alongside the corresponding qNPA data for reference.At the conclusion of each treatment period, hepatocyte cultures (96-well) were washed with 1 volume of HBSS, lysed by addition of 25 ul ArrayPlate lysis buffer (HTG, Tucson, AZ), and 70 ul/well of Denaturation Oil, denatured by incubation at 95C for 10 min, and frozen at approximately -70C until analysis by nuclease protection assay (qNPA) (Roberts et al., 2007). For qNPA analysis, cell lysates were thawed at 50C for approximately 30 min, qNPA probes were added, and samples were incubated at 95C for 10 min to begin the detection process by denaturing the target RNA, dissociating the duplexes and secondary structure hybridization. At the conclusion of the hybridization period, S1 nuclease reagent was added to each sample to digest all nonprotected nucleotides at 50C for 60-90 min. […]
Take `CCc1cccc(C)c1N(C(=O)CCl)C(C)COC` (configuration not stated): the molecule was called inactive.
For the molecule `CNc1cnn(-c2cccc(C(F)(F)F)c2)c(=O)c1Cl`, the molecule was called inactive.
For `CSc1nc(NC(C)C)nc(NC(C)C)n1`, the outcome was inactive.
On to `CCOP(=S)(OCC)OC(Cl)C(Cl)(Cl)Cl` (configuration not stated), for which the outcome was inactive.
Take `CC(C)N(C(=O)SCC(Cl)=C(Cl)Cl)C(C)C`: the molecule was classed as inactive.
Regarding `Cc1ccn2nc(S(=O)(=O)Nc3c(F)cccc3F)nc2n1`, the call was inactive.
For `COc1ccc(C(=CC(=O)N2CCOCC2)c2ccc(Cl)cc2)cc1OC`, the call was inactive.
With `CCc1cccc(CC)c1N(COC)C(=O)CCl` the entry was “inactive”; with `CCCSP(=O)(OCC)Oc1ccc(Br)cc1Cl` (configuration not stated), “inactive”.
Turning to `CC(C)[C@H](C(=O)O[C@H](C#N)c1cccc(Oc2ccccc2)c1)c1ccc(Cl)cc1`, the molecule was called inactive.
As for `CCC(=NOC/C=C/Cl)C1=C(O)CC(C2CCOCC2)CC1=O` (configuration not stated), the molecule was classed as inactive.
Consider `CCCSP(=O)(OCC)SCCC`, for which the call was inactive.
Regarding `CN(C)C(=O)Nc1cccc(C(F)(F)F)c1`, the molecule was classed as inactive.
Turning to `CNC(=O)ON=C(SC)C(=O)N(C)C`, the result was inactive.
Take `CON=C(C(=O)OC)c1ccccc1CON=C(C)c1cccc(C(F)(F)F)c1`: the outcome was inactive.
Consider `CCOP(=O)(OCC)Oc1cc(C)nc(C(C)C)n1`, for which the result was inactive.
As to `CC(C)=CC1C(C(=O)OCN2C(=O)C3=C(CCCC3)C2=O)C1(C)C` (configuration not stated), the outcome was inactive.
Consider `COc1cc(OC)nc(Sc2cccc(Cl)c2C(=O)O)n1`, for which the result was inactive.
Consider `CCOP(=S)(OCC)Oc1ccc2c(C)c(Cl)c(=O)oc2c1`, for which the outcome was inactive.
With `O=c1ccc(=O)[nH][nH]1` the entry was “inactive”; with `CCOC(=O)COc1cc(-c2nn(C)c(OC(F)F)c2Cl)c(F)cc1Cl`, “inactive”.
Take `C#CC(C)(C)NC(=O)c1cc(Cl)cc(Cl)c1`: the molecule was classed as inactive.
`CCOP(=O)(NC(C)C)Oc1ccc(SC)c(C)c1` (configuration not stated): the call was inactive.
For `C#CCC1=C(C)C(OC(=O)C2C(C=C(C)C)C2(C)C)CC1=O` (configuration not stated), the outcome was inactive.
The value for `CN1COCN(Cc2cnc(Cl)s2)C1=N[N+](=O)[O-]` was “inactive”.
In the case of `Cc1cc(C2CC2)nc(Nc2ccccc2)n1`, the outcome was inactive.
As for `CCOP(=S)(Oc1cnc(C(C)(C)C)nc1)OC(C)C` (configuration not stated), the molecule was classed as inactive.
In the case of `CC(=NC#N)N(C)Cc1ccc(Cl)nc1`, the result was inactive.
With `COP(=O)(OC)SCn1c(=O)oc2cc(Cl)cnc21` the entry was “inactive”; with `CSc1nnc(C(C)(C)C)c(=O)n1N`, “inactive”; with `COc1cccc(C(=O)NN(C(=O)c2cc(C)cc(C)c2)C(C)(C)C)c1C`, “inactive”.
The value for `CCCCSP(=O)(SCCCC)SCCCC` was “inactive”; that for `CCCCOC(=O)[C@@H](C)Oc1ccc(Oc2ccc(C#N)cc2F)cc1` was “inactive”; that for `CCOP(=S)(OCC)SCCSCC` was “inactive”.
As for `COP(=O)(NC(C)=O)SC` (configuration not stated), the molecule was classed as inactive.
With `CC(COc1ccc(Oc2ccccc2)cc1)Oc1ccccn1` (configuration not stated), the outcome was inactive.
Turning to `CCOP(=O)(SC(C)CC)N1CCSC1=O` (configuration not stated), the outcome was inactive.
